Test results from PubChem BioAssay (NCATS).
A number with no mark means an inactive call. Entries that show only a call come without a potency. For part of these data: Potency and affinity values are given separately. Calls of active or inactive are those of the source. No rule for the calls is given here.

What was measured:
[1] = Ebola virus entry assay, green fluorescence channel
[2] = Ebola virus entry assay, ratio channel
[3] = Ebola virus entry assay, green channel fluorescence

| SMILES | efficacy [1] [%] | outcome [2] | outcome [3] | AC50 [2] |
| --- | --- | --- | --- | --- |
| O=c1[nH]c(=O)n([C@H]2C[C@H](O)[C@@H](CO)O2)cc1Br | -9.16 | inactive | inactive |  |
| CS(=O)(=O)c1ccc([C@@H](O)[C@@H](CF)NC(=O)C(Cl)Cl)cc1 | -18.1 | inactive | inactive |  |
| CC(C)(C)CC(C)(C)c1ccc(OCCOCC[N+](C)(C)Cc2ccccc2)cc1 | -219 |  |  | 2510 nM (active) |
| CC(C(=O)O)c1ccc(C(=O)c2ccccc2)s1 (stereo not drawn) | -17.9 | inactive | inactive |  |
| CCCCC(CC)COC(=O)c1ccccc1O (stereo not drawn) | -34.1 | inactive | inactive |  |
| COc1ccc(C(=O)c2ccccc2)c(O)c1 | 30 | inactive |  |  |
| Cc1c(F)c(N2CCNC(C)C2)cc2c1c(=O)c(C(=O)O)cn2C1CC1 (stereo not drawn) | -15 | inactive | inactive |  |
| Cc1cccc(C)c1NC(=O)c1cc(S(N)(=O)=O)c(Cl)cc1O | -19.2 | inactive | inactive |  |
| COc1ccc(Cc2cnc(N)nc2N)cc1OC | -23.5 | inactive | inactive |  |
| Oc1c(Br)cc(Br)c2cccnc12 | -19.4 | inactive | inactive |  |
| O=C(O)[C@@H]1[C@H]2C[C@H]3c4[nH]c5ccccc5c4CCN3C[C@@H]2CC[C@@H]1O | 38.8 | inactive | inactive |  |
| COc1cccc2c1C(=O)c1c(O)c3c(c(O)c1C2=O)C[C@@](O)(C(=O)CO)CC3OC1CC(N2CCOC(OC)C2)C(O)C(C)O1 (stereo partly drawn) | 57.9 | inactive |  |  |
| CCN1CCN(C(=O)N[C@@H](C(=O)N[C@@H]2C(=O)N3[C@@H]2SC(C)(C)[C@H]3C(=O)O)c2ccccc2)C(=O)C1=O | -32.7 | inactive | inactive |  |
| O=C(CCOCCOCCOCCOCCC(=O)Nc1c(I)cc(I)c(C(=O)O)c1I)Nc1c(I)cc(I)c(C(=O)O)c1I | -16.9 | inactive | inactive |  |
| CCCCOCCOC(=O)c1cccnc1 | -26.3 | inactive | inactive |  |
| Cc1c(I)c(=O)n(-c2ccccc2)n1C | -23.5 | inactive | inactive |  |
| O=c1c(C2CC(c3ccc(-c4ccc(Br)cc4)cc3)Cc3ccccc32)c(O)sc2ccccc12 (stereo not drawn) | 37.1 | inactive |  |  |

| SMILES | efficacy [1] [%] | outcome [2] | outcome [3] | AC50 [2] |
| --- | --- | --- | --- | --- |
| O=C1CC[C@H](C(=O)N2CCCCC2)N1 | -19.2 | inactive | inactive |  |
| C[N+](C)(CCOc1ccccc1)Cc1cccs1 | -18.5 | inactive | inactive |  |
| Cc1c(N(C)CS(=O)(=O)O)c(=O)n(-c2ccccc2)n1C | -26.4 | inactive | inactive |  |
| CCN1CCCC1CN (stereo not drawn) | -12.7 | inactive | inactive |  |
| Cc1ccccc1OCC(O)CO (stereo not drawn) | 25.5 | inactive | inactive |  |
| OC1(c2ccccc2)CCNCC1 | 9.98 | inactive | inactive |  |
| COCCOCC(OC)OC | 16.2 | inactive | inactive |  |
| CC(C)(C)C1CCC(CC2=C(O)c3ccccc3C(=O)C2=O)CC1 (stereo not drawn) | -22.8 | inactive | inactive |  |
| CC(C)(C)c1cc(C=O)cc(C(C)(C)C)c1O | 23.6 | inactive | inactive |  |
| CN(c1nccc(=O)[nH]1)C1CCN(c2nc3ccccc3n2Cc2ccc(F)cc2)CC1 | 66.4 | inactive |  |  |
| CCN(CC)C(=O)c1ccc(O)c(OC)c1 | 13.1 | inactive | inactive |  |
| CCN(CC)C(=O)[C@@H]1C=C2c3cccc4[nH]cc(c34)C[C@H]2N(C)C1 | 49.3 | inactive |  |  |
| C#C[C@]1(O)CC[C@H]2[C@@H]3CCC4=CC(=O)CC[C@]4(C)[C@H]3CC[C@@]21C | -17.3 | inactive | inactive |  |
| Cc1ncc(CO)c(CN)c1O | -11.8 | inactive | inactive |  |
| NC(=O)c1ncn([C@@H]2O[C@H](CO)[C@@H](O)[C@H]2O)c1O | -21.3 | inactive | inactive |  |
| Cc1ccnc(NS(=O)(=O)c2ccc(N)cc2)n1 | -24.3 | inactive | inactive |  |
